The campaign covered roughly 640,000 compounds. About 9,300 (1.5%) were called active. No stated cut-off is given here; in the data, active means inhibition above about 32%; inactive means the rest. The list comes from a sample in which actives are over-represented; it also holds similar structures and randomly drawn compounds.
Assay: TEAD-YAP interaction inhibition, primary screen, TEAD-YAP interaction inhibitor project, luminescence, HEK-TIYL cells (AID 1259422);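 further: 0% = median of test compound wells and 100% = reference inhibitor wells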
Conditions: TEAD-Gal4/YAP UAS-luciferase luminescence, at 9.12 µM, active compounds read high

SMILES	inhibition
CC(=O)Oc1ccc(C(=O)Nc2ccncc2)cc1	1.93% (inactive)
O=C(CCc1ccccc1)NCCn1ncc2c(N3CCN(c4ncccn4)CC3)ncnc21	-1.06% (inactive)
O=C(CCCn1c(=S)[nH]c2ccccc2c1=O)NCc1cccc(Cl)c1	3.21% (inactive)
CCC1CCCCN1C(=O)c1sc2ncnc(N3CCN(c4ccc(OC)cc4)CC3)c2c1C (stereo not drawn)	7.77% (inactive)
Cn1c(=O)[nH]c(=O)c2c1nc(N(CCO)Cc1ccccc1)n2Cc1ccccc1Cl	-2.54% (inactive)
COc1ccc(-n2ncc3c(N4CCCC(C)C4)ncnc32)cc1 (stereo not drawn)	94.8% (active)
CSCCOC(=O)c1[nH]c2c(c1C)C(=O)CC(c1cccs1)C2 (stereo not drawn)	45.5% (active)
CCOC(=O)c1c(-c2cccc3ccccc23)csc1NC(=O)/C=C/C(=O)O	33.5% (active)
CCOC(=O)COc1ccc2cc(-c3nc4ccccc4s3)c(=O)oc2c1	-4.53% (inactive)
N#Cc1c(NC(=O)c2cc([N+](=O)[O-])ccc2Cl)sc2c1CCC2	32.6% (active)
Cc1nc(C)n(-c2ccc(Nc3cc(-n4ccnn4)ccn3)cc2)n1	1.02% (inactive)
COc1ccc(C(=O)n2nnc3ccccc32)cc1	-1.4% (inactive)
COC(=O)c1ccc(C(=O)NCC2CCC3(CCN(Cc4ccccn4)CC3)O2)cc1 (stereo not drawn)	9.59% (inactive)
Cc1cc(Nc2nc3ccccc3n3nnnc23)n(-c2ccc([N+](=O)[O-])cc2)n1	29.3% (inactive)
O=C(Nc1ccc2[nH]ncc2c1)c1ccnc(OC2CCN(Cc3ccccc3)CC2)c1	82% (active)
O=C(Nc1ccc(C23CC4CC(CC(C4)C2)C3)cc1)c1cccs1	85.4% (active)
c1ccc(CNc2nc(N3CCN(c4ccccn4)CC3)nc3c2ncn3-c2ccsc2)cc1	-1.71% (inactive)
c1ccc2c(c1)OCC(c1nc3ccc(-c4ccncc4)cc3[nH]1)O2 (stereo not drawn)	-24.1% (inactive)
CC(=O)Nc1ccc(Nc2nc(N3CCN(c4ccccn4)CC3)nc3c2ncn3-c2ccsc2)cc1	19.9% (inactive)
COc1ccc(-c2c(C)nn3c(NCCO)c4c(nc23)CCCC4)cc1	0.55% (inactive)
CC(=O)Nc1nc(-c2ccc(C)c(C)c2)cs1	-61.1% (inactive)
CC(C)OCCCNc1c(-c2ccc(C(C)C)cc2)c(=O)c1=O	42.2% (active)
Cc1c(/C=N/NC(N)=S)c2ccccc2n1C	-7.34% (inactive)
Cc1ccc(-n2ncc3c(N4CCN(C)CC4)ncnc32)c(C)c1	-7.59% (inactive)

SMILES	inhibition
CCOc1ccccc1Nc1nnc(Cc2ccc(OC)cc2)c(=O)[nH]1	3.03% (inactive)
COc1ccc(Cc2nnc(N/N=C/c3ccccc3O)[nH]c2=O)cc1OC	85.4% (active)
FC(F)(F)c1cnc(Nc2ccc(N3CCOCC3)cc2)cc1-n1ncc2ccccc21	-4.45% (inactive)
COc1ccc(N2C(=O)CSC2c2ccc(C)cc2)cc1 (stereo not drawn)	1.91% (inactive)
COc1ccc(-c2nc3ncnc(Nc4ccccc4)c3[nH]2)cc1	0.52% (inactive)
CC(=O)Nc1ccc(Nc2cc(Nc3ccccn3)nc(N)n2)cc1	-12.6% (inactive)
c1cn(-c2ccc(Nc3nc4ncnc(NC5CC5)c4[nH]3)cc2)cn1	45.5% (active)
c1ccc(-n2ncc3c(Oc4cccc5cccnc45)ncnc32)cc1	42.7% (active)
CCOC(=O)N1CCN(S(=O)(=O)c2ccc(C(=O)Nc3nc(-c4ccccc4)c(C)s3)cc2)CC1	-2.44% (inactive)
CCOC(=O)N1CCC(NC(=O)C2CC23CCN(CC2CC=CCC2)CC3)CC1 (stereo not drawn)	11.9% (inactive)
CC(Cl)/C(O)=C(\C#N)c1nc2ccccc2[nH]1 (stereo not drawn)	-6.03% (inactive)
CCc1ccc2c(c1)NC(=O)C2(CC)c1ccc2c(c1)OCO2 (stereo not drawn)	-7.41% (inactive)
COc1cc(C(=O)Nc2ccc(C(C)=O)cc2)c2ccccc2n1	47.1% (active)
CCOc1cc(C#N)ccc1OCC(=O)Nc1ccc(C)cc1C	15.8% (inactive)
CCCOc1ccc(/C(O)=C2/C(=O)C(=O)N(CCN(C)C)C2c2ccc(Cl)cc2)cc1C (stereo not drawn)	4.59% (inactive)
COc1cc(C(=O)Nc2cc(-c3nc4ccc(C)cc4o3)ccc2C)ccc1OCc1ccc(Cl)cc1	-64.2% (inactive)
CN1C(C)(C)CC(N(C)S(C)(=O)=O)CC1(C)C	-1.45% (inactive)
CCN1/C(=C/c2ccc3ccc(C)cc3[n+]2CC)Sc2ccccc21	87.4% (active)
Cc1ccc2oc(=O)c3cnn(CC(=O)N4CCN(c5cccc(Cl)c5)CC4)c3c2c1	0.74% (inactive)
Cc1cc2c(N(C)C3CCCCC3)ncnc2s1	-14.3% (inactive)
Cc1cccc(NC(=O)CSc2nc3ccc([N+](=O)[O-])cc3[nH]2)c1	8.94% (inactive)
c1ccc2c(-c3nc(NC4CC4)c4ncn(-c5ccsc5)c4n3)csc2c1	13.5% (inactive)
Cc1cc(CNC(=O)c2cc(COc3ccc4ncccc4c3)on2)nn1C	12.1% (inactive)
Cc1cccc(C)c1NS(=O)(=O)c1ccc2c(c1)oc(=O)n2C	-6.37% (inactive)

SMILES	inhibition
Cc1cccc2c1CC(=O)NC21CCN(Cc2ccc3ccccc3c2)CC1	7.07% (inactive)
CCCC1(C2CCN(C(=O)c3ccc(F)c(F)c3)CC2)NC(=O)N(CC2CCCO2)C1=O (stereo not drawn)	-9.71% (inactive)
CC(=O)c1ccc(N2CCN(c3cccc[n+]3C)CC2)cc1	-8.59% (inactive)
N#C/C(=C\c1cn(-c2ccccc2)nc1-c1ccc(Cl)cc1)C(N)=O	2.99% (inactive)
Cc1cccc(NC(=O)c2ccc(C)c(S(=O)(=O)N3CCCC3)c2)c1	-31.9% (inactive)
COc1ccc2nc(NC(=O)CN3C(=S)NC(C)(C)CC3C)sc2c1 (stereo not drawn)	3.44% (inactive)
CCN(CC)c1ccc2cc(-c3nnc(Nc4ccccc4F)s3)c(=O)oc2c1	2.05% (inactive)
Cc1ccc(-c2cnn3c(NCCCN4CCOCC4)ccnc23)cc1C	10.5% (inactive)
COc1cccc(-c2nn3c(=O)c4ccccc4nc3n2N)c1	34.2% (active)
COc1cc(Nc2nc(Nc3cc(OC)c(OC)c(OC)c3)c3[nH]cnc3n2)cc(OC)c1OC	8.81% (inactive)
COc1cccc(C(=O)Nc2nc(-c3ccc(C)c(C)c3)cs2)c1OC	-6.84% (inactive)
O=C(NC(=O)c1ccccn1)NC(c1ccccc1)c1ccccc1	-3.05% (inactive)
COc1cc(Nc2cc(C)nc(Nc3nc4ccccc4n3C)n2)cc(OC)c1OC	1.6% (inactive)
O=C(O)C1CN(C(c2ccccc2)c2ccccc2)C1	3.68% (inactive)
Cc1c(Cl)cccc1NC(=O)NNC(=O)C(N)=O	17% (inactive)
Cc1ccc(S(=O)(=O)Oc2ccc(Br)cc2C=O)cc1	31.9% (active)
CCCCOc1ccc(NC(=O)C(C)Oc2ccc(OC)cc2)cc1 (stereo not drawn)	7.98% (inactive)
Cc1c(C(=O)N2CCN(c3ccc(F)cc3)CC2)sc2ncnc(N(C)c3ccccc3)c12	6.56% (inactive)
Cc1nc(N2CCN(c3ccccn3)CC2)c2c(C)c(C(=O)NCCN3CCOCC3)sc2n1	14.5% (inactive)
CC1=CC2=NC(=O)/C(=C\c3cc(C)n(-c4cccc(C)c4C)c3C)C(=N)N2O1	9.28% (inactive)
CC(C)n1cnc2c(NCCOc3ccccc3)nc(-c3ccc(C(=O)NC4CC4)cc3)nc21	13.6% (inactive)
Cc1cc(C)cc(NC2=C(N3CCN(C)CC3)C(=O)c3ccccc3C2=O)c1	14.2% (inactive)
Cc1cc2nc(-c3ccc(NC(=O)c4cc5ccccc5o4)cc3)oc2cc1C	-23.6% (inactive)
Fc1ccccc1-c1nc(NCC2CCCO2)c2ccccc2n1 (stereo not drawn)	25.9% (inactive)

SMILES	inhibition
CN(C)C(=O)c1cc(CNCCCc2ccccc2)cc(NC(=O)c2ccccn2)c1	-3.43% (inactive)
Cc1cc(C)nc(NS(=O)(=O)c2ccc(NC(=O)/C=C/c3ccc(F)cc3)cc2)n1	-8.5% (inactive)
O=C(C1CC=CCC1)N1CCn2cnnc2C1 (stereo not drawn)	1.34% (inactive)
COc1ccccc1Nc1nc(-c2cc3cccc(OC)c3oc2=O)cs1	58% (active)
O=C1CS(=O)(=O)C(c2ccccc2[N+](=O)[O-])N1c1ccc(Oc2ccc(Cl)cc2)cc1 (stereo not drawn)	11.6% (inactive)
OC1CCN(c2ccnc3c(-c4ccoc4)cnn23)CC1	-22.8% (inactive)
CCN1CCN(S(=O)(=O)c2ccc(F)c(C(=O)Nc3cccc(C)c3C)c2)CC1	3.75% (inactive)
Cc1cccc(Nc2nc(-c3ccc(I)cc3)cs2)c1	-33.1% (inactive)
COc1ccc(Nc2nc(N3CCCC3)nc(N3CCCC3)n2)cc1	1.54% (inactive)
CC1CCc2c(sc(NC(=O)c3ccccc3F)c2C(=O)N2CCOCC2)C1 (stereo not drawn)	-2.16% (inactive)
c1cncc(CNc2nccc(Nc3ccc(N4CCOCC4)cc3)n2)c1	1.72% (inactive)
COCCn1nnnc1CN(Cc1ccco1)CC1CCCO1 (stereo not drawn)	-5.83% (inactive)
CN1CCN(c2cc(NCCCC(=O)O)c3c4c(onc24)-c2ccccc2C3=O)CC1	11.3% (inactive)
COC(=O)C1=CN(Cc2ccc(OC)c(OC)c2)C=C(C(=O)OC)C1c1cccc(OCc2ccccc2)c1	55.4% (active)
Cc1[nH]c2ccccc2c1C(Nc1nccs1)c1ccccc1O (stereo not drawn)	2.06% (inactive)
CCOCC(=O)NCc1ccc2c(c1)cc(C)n2C	-6.23% (inactive)
CCN(CC)CCCNCc1ccc(F)cc1Cl	-3.24% (inactive)
COCCNc1cc(-c2ccc(F)cc2)nc(C)n1	-31.9% (inactive)
Cc1noc(/C=C/N(C)C)c1S(=O)(=O)N1CCC(C(=O)N2CCCC2)CC1	-1.15% (inactive)
CN1CCN(c2ncnc3c2c(-c2ccccc2)cn3-c2ccccc2)CC1	4.3% (inactive)
C/C(=N\NC(=O)c1cccc(Br)c1)c1cc2ccc(O)cc2oc1=O	-10.3% (inactive)

From PubChem BioAssay AID1259422 (The Scripps Research Institute Molecular Screening Center, 2018)
